Bioassay records deposited in PubChem by Broad Institute.
Hedgehog inh – Sonic Hedgehog pathway inhibition. Shh-LIGHT2 Gli-luciferase reporter, 30 h. inhibition, % (test concentration not listed). 22,000 compounds, 2.1% hits;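 active means mean inhibition across valid replicates above about 65%, limit read from the data; inconclusive means mean under the limit, yet half or more replicates past it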;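 further: pathway switched on by Shh-conditioned medium diluted 1 in 25 in low serum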
MITF inh – MITF inhibition; TRPM1 promoter luciferase, luminescence, 24 h; inhibition, % (concentration not given with the values); 37,000 compounds, 0.28% hits; AID 2240; in the data active means inhibition above about 85%; inconclusive means no clear call, values can overlap the other calls; inactive means below about 68%;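 further: human melanocyte line stably carrying TRPM1 promoter luciferase reporter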
PD-1 reverse act – reversal of PD-1 mediated T-cell inhibition | primary human CD4 T cells, PD-L1 beads, CellTiter-Glo 96 h | 29,000 tested, under 10 active | activation, % (concentration not given with the values); call rule not given here;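 further: 0% = median vehicle wells and 100% = positive control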
* hit, by the source's call; ? = inconclusive; · = not tested or not shown. The full list was thinned out, with hits kept by preference.

SMILES | Hedgehog inh | MITF inh | PD-1 reverse act
CNC1CCc2cc(OC)c(OC)c(OC)c2-c2ccc(OC)c(=O)cc21 (stereo not drawn) | 92* | 32 | -21
O=c1oc(-c2ccccn2)nc2ccccc12 | 4 | -1 | 3
C[C@@H]1CN([C@H](C)CO)C(=O)c2cc(NS(=O)(=O)c3ccccc3)ccc2O[C@H]1CN(C)Cc1ccc(Oc2ccccc2)cc1 | 42 | 9 | ·
COc1ccc(CN2C(=O)C(O)(CC(=O)c3ccco3)c3ccccc32)cc1OC (stereo not drawn) | · | 1 | ·
C[C@@H]1CN([C@@H](C)CO)C(=O)c2cc(NC(=O)c3ccncc3)ccc2O[C@@H]1CN(C)Cc1ccc(Oc2ccccc2)cc1 | 84* | -5 | -1
C=C1C(=O)O[C@H]2[C@H]1[C@@H](OC(=O)C(C)(O)C(C)Cl)C(OC(C)=O)/C(C(=O)OC)=C\CC[C@@]1(C)O[C@H]21 (stereo partly drawn) | 73* | -9 | -10
COc1c(-c2coc3cc4c(cc3c2=O)CC(O)C(C)(C)O4)ccc2c1C=CC(C)(C)O2 (stereo not drawn) | 91* | 99* | ·
C[C@H]1CN([C@@H](C)CO)C(=O)c2cc(NC(=O)CCC(F)(F)F)ccc2O[C@H]1CN(C)S(=O)(=O)c1cn(C)cn1 | -21 | 1 | 1
O=C1NCN(c2ccccc2)C12CCN(CCCC(c1ccc(F)cc1)c1ccc(F)cc1)CC2 | 84* | -2 | ·
N#C/C(=C/c1ccc(O)c(O)c1)C(=O)OC/C=C/c1ccccc1 | ? | -10 | ·
Cc1cccc(-c2nnc(SCC(=O)Nc3c(Cl)cc(Cl)cc3Cl)o2)c1 | · | 8 | ·
COCCNC(=O)CC1Sc2ccccc2NC1=O (stereo not drawn) | · | -29 | 0
COc1c(-c2ccccc2)oc2c(CC=C(C)C)c3c(c(OC)c2c1=O)C=CC(C)(C)O3 | -8 | 3 | ·
C[C@@H]1CN([C@H](C)CO)C(=O)Cc2cc(NC(=O)C3CC3)ccc2O[C@H]1CN(C)S(C)(=O)=O | 61 | -7 | 2
COc1ccc(NC(=O)N(C)C[C@H]2Oc3ccc(NS(=O)(=O)c4cn(C)cn4)cc3CC(=O)N([C@H](C)CO)C[C@H]2C)cc1 | 23 | -9 | 1
CCOC(=O)c1cnc2c(c(C)nn2C)c1Sc1nnc(SC)s1 | 84* | 19 | -5
C[C@H]1CN([C@@H](C)CO)C(=O)c2cccc(NS(=O)(=O)c3ccccc3)c2O[C@H]1CN(C)C(=O)Nc1cccc2ccccc12 | -3 | 6 | 0
COc1cccc2c1C(=O)c1c(O)c3c(c(O)c1C2=O)C[C@@](O)(C(C)=O)C[C@@H]3O[C@H]1C[C@H](N)[C@H](O)[C@H](C)O1 | 99* | 74 | ·
Cc1nnc(SCC(=O)Nc2cccc(C(F)(F)F)c2)s1 | · | -16 | 4
C[C@H](CO)N1C[C@H](C)[C@H](CN(C)S(=O)(=O)c2ccc(Cl)cc2)Oc2c(NC(=O)NC3CCCCC3)cccc2C1=O | 122* | 63 | -11
C[C@@H]1CN([C@@H](C)CO)C(=O)Cc2cc(NC(=O)Nc3ccccc3)ccc2O[C@@H]1CN(C)C | 10 | -7 | 0
Cc1[nH]c2ccccc2c1C(c1c(C)[nH]c2ccccc12)C(C)C | 33 | 58 | -5
Cc1nc2sccn2c(=O)c1CCN1CCC(=C(c2ccccc2)c2ccc(F)cc2)CC1 | 71* | -4 | -2
CCCC(NS(=O)(=O)c1ccc(C)cc1)C(=O)O (stereo not drawn) | · | -12 | ·
CCOC(=O)c1c(C)n(C)c2ccc(O)c(S(=O)(=O)c3ccc(C)cc3)c12 | 6 | 6 | 2
SMILES | Hedgehog inh | MITF inh | PD-1 reverse act
Cc1cc(C(=O)Nc2cccc3c2O[C@@H](CN(C)S(C)(=O)=O)[C@@H](C)CN([C@H](C)CO)C3=O)n(C)n1 | -28 | -2 | 1
C=C1C(=O)O[C@H]2C1[C@H](OC(=O)/C(C)=C/CO)C/C(C)=C\CC[C@@]1(C)OC21 (stereo partly drawn) | 26 | -9 | -28
C[C@H](CO)N1C[C@H](C)[C@@H](CN(C)S(=O)(=O)c2ccc(F)cc2)Oc2c(NC(=O)NC3CCCCC3)cccc2C1=O | -145 | 9 | -3
COc1ccc(NC(=O)N(C)C[C@@H]2Oc3ccc(NS(=O)(=O)c4cn(C)cn4)cc3CC(=O)N([C@H](C)CO)C[C@H]2C)cc1 | 72* | -14 | 0
O=C(Nc1ccccc1)c1cc([N+](=O)[O-])ccc1Cl | 22 | -7 | -20
CC1(C)CC[C@]2(C(=O)O)CC[C@]3(C)C(=CCC4[C@@]5(C)CC[C@H](O[C@@H]6O[C@H](C(=O)O)[C@@H](O[C@@H]7OC[C@@H](O)[C@H](O)[C@H]7O)[C@H](O)[C@H]6O)C(C)(C)C5CC[C@]43C)C2C1O (stereo partly drawn) | -18 | -8 | -2
C[C@@H]1CN([C@H](C)CO)C(=O)c2cc(NC(=O)c3ccncc3)ccc2O[C@H]1CN(C)Cc1ccc(-c2ccccc2)cc1 | 89* | 1 | -2
CC1CC(=O)c2c(ccc3c2C(=O)c2c(O[C@@H]4O[C@@H](C)[C@H](O)[C@@H](O)[C@H]4O)cccc2C3=O)C1 (stereo partly drawn) | 3 | 10 | 1
C[C@H](CO)N1C[C@H](C)[C@H](CN(C)Cc2ccc(Oc3ccccc3)cc2)Oc2ccc(NC(=O)c3ccncc3)cc2C1=O | -4 | 2 | -1
C[C@@H]1CN([C@H](C)CO)C(=O)c2cc(NS(=O)(=O)c3ccccc3)ccc2O[C@@H]1CN(C)Cc1ccc(Oc2ccccc2)cc1 | 88* | 35 | -3
C[C@@H]1CN([C@H](C)CO)C(=O)Cc2cc(NS(=O)(=O)c3ccc(Cl)cc3)ccc2O[C@@H]1CN(C)S(=O)(=O)c1ccc(F)cc1 | -14 | 2 | 0
Cc1oc2c(c1C(=O)N1CCC(C)CC1)C(=O)c1ccccc1C2=O | 59 | 85* | -6
COc1ccc(NC(=O)Nc2ccc3c(c2)C(=O)N([C@@H](C)CO)C[C@H](C)[C@@H](CN(C)Cc2ccc(Oc4ccccc4)cc2)O3)cc1 | 3 | -10 | -1
COc1ccc(NC(=O)N(C)C[C@H]2Oc3ccc(NS(=O)(=O)c4ccc(Cl)cc4)cc3CC(=O)N([C@@H](C)CO)C[C@H]2C)cc1 | 67* | -12 | 3
C/C=C(\C)C(=O)OC1C(OC(=O)/C=C(/C)CC(=O)O)C2(CO)C(O)CC3(C)C(=CCC4C5(C)CCC(OC6OC(C(=O)O)C(O)C(OC7OC(C)C(O)C(OC8OC(CO)C(O)C(O)C8O)C7O)C6O)C(C)(C)C5CCC43C)C2CC1(C)C (stereo not drawn) | 97* | 98* | -39
CNC[C@H]1Oc2c(NC(=O)Nc3ccccc3)cccc2C(=O)N([C@H](C)CO)C[C@@H]1C | 4 | -13 | 1
Cc1ccc(NC(=O)CSc2nc(-c3ccccc3)c(-c3ccccc3)[nH]2)c(C)c1 | · | 11 | ·
C[C@H]1CN([C@@H](C)CO)C(=O)c2cc(NC(=O)Cn3cnnn3)ccc2O[C@H]1CN(C)Cc1ccc(C(=O)Nc2ccccc2N)cc1 | · | -16 | 0
CC(=O)OCC1(C)CC2[C@]3(CO[C@@]24CCC2[C@@]5(C)CC[C@H](O[C@@H]6OC[C@@H](O)[C@H](O)[C@H]6O)[C@@](C)(CO)C5CC[C@@]2(C)[C@]4(C)C[C@H]3O)[C@@H](O)C1 (stereo partly drawn) | 76* | 7 | -6
O=C(OCC1OC(Oc2ccc(O)cc2COC(=O)C2(O)C(O)CCC2(O)C(=O)O)C(O)C(O)C1O)c1ccccc1 (stereo not drawn) | -26 | -5 | 3
C[C@@H]1CN([C@@H](C)CO)C(=O)c2cc(NC(=O)C3CCCCC3)ccc2O[C@@H]1CN(C)C(=O)Nc1cccc2ccccc12 | -11 | 9 | -1
c1cnc2cc(Oc3ccc4nccnc4c3)ccc2n1 | -8 | -53 | 0
C[C@@H]1CN([C@@H](C)CO)C(=O)c2cc(NS(C)(=O)=O)ccc2O[C@H]1CN(C)CC1CC1 | -23 | -2 | 1
